Measured values reported in article PMC9574860, “Chemical Toolkit for PARK7: Potent, Selective, and High-Throughput” (Journal of Medicinal Chemistry, 2022).
In all, about 7,900 compounds went through this assay and about 400 (5.1%) showed an effect of 50% or more. The full list was thinned out, with strong results kept by preference.

biological target: Parkinson's disease protein 7 (PARK7/DJ1) (human, UniProt Q99497); experiment: primary screen, percent inhibition; read as competition with a fluorescent probe by fluorescence polarization; higher = more effect of the substance; conditions: 100 µM
Sequence (Q99497 whole entry, looked up, the tested form may be a part): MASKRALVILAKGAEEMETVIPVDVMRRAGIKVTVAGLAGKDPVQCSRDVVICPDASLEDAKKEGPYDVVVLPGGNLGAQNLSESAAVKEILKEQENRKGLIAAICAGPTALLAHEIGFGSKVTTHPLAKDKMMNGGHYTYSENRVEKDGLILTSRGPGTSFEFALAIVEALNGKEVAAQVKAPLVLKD
Method: The screen was conducted using the conditions as described above in 1536-well plates (Corning 3724) with a reaction volume of 8 μL per well. The compound library containing 7887 covalent fragments was purchased at Enamine Ltd. and received as 100 mM DMSO stocks in 384 well LDV Echo plates (Labcyte LP-0200). Stock solutions of 0.26 μM PARK7 and 80 nM JYQ-107 were prepared. Using a Labcyte Echo550 acoustic dispenser, 8 nL of the DMSO stock solution of the library compounds was transferred from the source plates into the empty 1536-well screening plates to obtain a 100 μM final compound concentration. Next, PARK7 (6 μL, final concentration 0.2 μM) was dispensed using a Biotek MultiflowFX liquid dispenser and incubated for 2 h, followed by dispensing the probe JYQ-107 (2 μL, final concentration 20 nM). After 2 h incubation, the FP signal was recorded on a BMG Labtech PHERAstar plate reader (λex/em 480/520 nm). The relative loss of FP signal compared with reference controls was used to calculate the remaining enzyme activity.

Structure (SMILES)	Inhibition % [%]
CN(C)c1nccc(CNCc2ccc(B(O)O)cc2)n1	-0.514
CCc1nn(C)cc1NS(=O)(=O)c1cccc(S(=O)(=O)F)c1	95.4
O=C(CCCl)NC1CCCc2ccccc21 (stereo not shown)	2.39
O=C(CCl)Nc1ccc(N2CCCCCC2)cc1	99.5
O=C(CCl)c1ccc(F)cc1	32.3
O=C1OCCC1Sc1ccc2ccccc2n1 (stereo not shown)	-0.865
Cc1nn(S(=O)(=O)c2ccccc2)c(C)c1C	6.77
O=C(CCl)c1ccc(CC(=O)N2CCOCC2)s1	7.37
O=C(O)c1csc(NS(=O)(=O)C=Cc2ccccc2)c1	62.5
CC(C)(C)OC(=O)N1CCOc2cccc(B3OC(C)(C)C(C)(C)O3)c2C1	3.79
Nc1cc2ccccc2nc1S	52
O=C(CCl)c1cnc(N2CCCCC2)s1	8.03
COCc1n[nH]c(=O)o1	2.07
CC1(C)OB(c2cccc(CN3CCCC3)c2)OC1(C)C.Cl	6.39
O=C(CCl)NC(=O)OCc1ccccc1	33.1
CCC(=O)N1CCc2cc(C(=O)CCl)ccc21	3.43
O=C(CCl)N(C1CC1)C1CCS(=O)(=O)C1 (stereo not shown)	5.73
Cc1ccc(F)c(N(C#N)Cc2nnc(C)o2)c1	69
O=C(C1CCOCC1)N1CCC(CS(=O)(=O)F)CC1	20.1
CC1CCC2(CC1)NC(=O)N(CC=CCl)C2=O (stereo not shown)	-0.501
CS(=O)(=O)C(C#N)=Cc1cnn(-c2ccccc2)c1	10.2
CN(C)S(=O)(=O)c1ccc(NC(=O)CCCl)cc1	7.94
O=C(CCl)NC(=O)Nc1ccccc1F	-2.13
CC(C)n1ccnc1C(=O)CCl	48.7
CN(C)CCCn1c(S)nc2ccccc2c1=O	5.79
CC1(C)OB(c2ccc(Cl)cc2)OC1(C)C	4.5
C=CC(=O)N1CCCCC1c1noc(C2CC2)n1 (stereo not shown)	29.3

Structure (SMILES)	Inhibition % [%]
C=CC(=O)Nc1ccc2c(c1)CCC2	7.23
C#Cc1ccc(C=C(C#N)C(=O)Nc2ccncc2)cc1	73.3
CC1(C)NC(=O)C1(C)C	2.57
O=C(O)c1ccc(S(=O)(=O)F)cc1	49.1
O=C(CCl)N1CCc2[nH]c3ccccc3c2C1	-3.49
CC1CC(N2CCc3sccc3C2)C(=O)O1 (stereo not shown)	13.9
O=S(=O)(F)c1ccc(-c2cn(Cc3cc(C4CC4)no3)nn2)cc1	3.46
CCN(CC)S(=O)(=O)c1ccc(NC(=O)CCl)cc1	90.5
C=CC(=O)Nc1cn(C)nc1C1CC1	10
CCOC(=O)C1CCCN(C(=O)CCl)C1 (stereo not shown)	74.4
CS(=O)(=O)N1CCc2cc(C(=O)CCl)ccc21	36.2
CC(c1ccc(F)c(F)c1)N(C)C(=O)CCl (stereo not shown)	92.5
Cc1cc(CNC(=O)CCl)ccc1F	18
CN(C)S(=O)(=O)c1ccc(S)nc1	31.2
C=CC(=O)NCCc1cnn(C)c1	3.91
COc1ccc(CCNC(=O)n2ccnc2)cc1OC	10.3
C=CC(=O)NC1CCN(c2cnn(C)c2)C1 (stereo not shown)	33.9
Cc1cc(C(=O)Nc2cccc(S(=O)(=O)F)c2)nn1C(C)(C)C	32.8
O=S1(=O)C=CC(c2ccccc2)C1 (stereo not shown)	12.1
C=CC(=O)NCCN1C(=O)Cc2ccccc21	11
CC1Cc2ccccc2N1C(=O)CCl (stereo not shown)	8.22
N#Cc1nc(C2CC2)n[nH]1	2.55
C=CC(=O)N1CCOC(C)(C(F)F)C1 (stereo not shown)	7.7
CC1CCC(N(C)C(=O)CCl)CC1 (stereo not shown)	101
O=C(CCl)c1ccc2c(c1)CCN(C(=O)C(F)(F)F)C2	2.68
Cc1cc(NS(=O)(=O)C=Cc2ccccc2)ccn1	29.4
C=CC(=O)NC(C)c1c(C)nn(CC(F)(F)F)c1C (stereo not shown)	4.48

Structure (SMILES)	Inhibition % [%]
Cc1ccccc1CN(C)C(=O)CCl	56.6
C=CC(=O)N1CCC(c2cccc(C(F)(F)F)c2)C1 (stereo not shown)	10.4
COc1ccc(NC(=O)CCCl)cc1	4.56
C=CC(=O)N1CCC(c2ncc(C)s2)CC1	1.87
C=CC(=O)Nc1cn(C)nc1C(C)C	8.9
CC1(C)OB(c2cccc3scnc23)OC1(C)C	3.85
CN(c1ccc(C(=O)CCl)cc1)S(C)(=O)=O	94.3
C=CC(=O)NC(C)c1cnn(C)c1 (stereo not shown)	5.67
O=S(=O)(F)c1ccc2c(c1)NCC2	26.6
O=C(Cc1ccc(S(=O)(=O)F)cc1)NC1CCCC1	2.81
C=CC(=O)Nc1ccc(F)c(F)c1	7.82
CC1(C)OB(c2ccc(S(=O)(=O)NCCO)cc2)OC1(C)C	4.41
CC(=O)NC(C)c1ccc(C(=O)CCl)cc1 (stereo not shown)	38.2
C=CC(=O)N1CCCC(NC(C)=O)C1 (stereo not shown)	8.6
C=CC(=O)NCCN(C)C1CCCCC1	10.8
COc1ccc(NS(=O)(=O)C=Cc2ccccc2)cn1	59.9
Cc1ccc(S)nn1	28.1
O=C(CN1CCSC1=O)Nc1ccc2[nH]ncc2c1	60.9
COC[C@@H]1C[C@H](OC)CN1C(=O)c1c[nH]c(C#N)c1	1.56
N#CC(=Cc1cnn(-c2ccccc2)c1)C(=O)O	10.6
N#CC(=Cc1ccc(F)cc1)C(=O)O	2.9
O=C(CCl)Nc1ccc2c(c1)C(=O)c1ccccc1C2=O	2.08
CC(=O)Nc1cccc(NC(=O)CCl)c1	19.2
Cc1ccc(C#N)nc1N1CCCOC(C)C1 (stereo not shown)	42.8
COc1ccccc1CCNC(=O)CCl	15.8
